Key:
[1] = biological target: T1, Inhibitor of nuclear factor kappa-B kinase subunit epsilon (Homo sapiens) (UniProt Q14164); details: at 1 µM;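 also: reported values are averaged percent inhibition figures against human IKKε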
T1 sequence (whole entry): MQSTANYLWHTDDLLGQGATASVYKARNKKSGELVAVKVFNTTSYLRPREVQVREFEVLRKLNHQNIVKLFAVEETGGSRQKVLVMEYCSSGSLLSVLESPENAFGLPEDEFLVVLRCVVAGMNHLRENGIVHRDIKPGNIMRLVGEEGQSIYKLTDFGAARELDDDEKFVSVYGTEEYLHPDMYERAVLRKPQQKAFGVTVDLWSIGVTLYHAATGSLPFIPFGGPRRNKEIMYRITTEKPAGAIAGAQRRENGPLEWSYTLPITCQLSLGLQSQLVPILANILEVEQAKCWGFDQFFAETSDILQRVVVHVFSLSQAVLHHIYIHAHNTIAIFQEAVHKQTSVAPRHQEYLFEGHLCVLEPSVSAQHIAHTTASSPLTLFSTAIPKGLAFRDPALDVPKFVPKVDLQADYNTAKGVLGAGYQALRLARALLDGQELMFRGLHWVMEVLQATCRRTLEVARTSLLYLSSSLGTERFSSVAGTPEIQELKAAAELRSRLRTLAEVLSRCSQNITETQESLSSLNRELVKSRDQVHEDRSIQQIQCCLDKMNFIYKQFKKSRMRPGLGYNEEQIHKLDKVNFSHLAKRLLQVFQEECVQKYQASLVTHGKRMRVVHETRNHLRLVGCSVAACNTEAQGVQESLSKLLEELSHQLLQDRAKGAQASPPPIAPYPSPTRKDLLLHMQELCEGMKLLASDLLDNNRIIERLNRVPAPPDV

[2] = biological target: T2, Serine/threonine-protein kinase Nek1 (Homo sapiens) (UniProt Q96PY6); details: at 0.1 µM
T2 sequence (whole entry): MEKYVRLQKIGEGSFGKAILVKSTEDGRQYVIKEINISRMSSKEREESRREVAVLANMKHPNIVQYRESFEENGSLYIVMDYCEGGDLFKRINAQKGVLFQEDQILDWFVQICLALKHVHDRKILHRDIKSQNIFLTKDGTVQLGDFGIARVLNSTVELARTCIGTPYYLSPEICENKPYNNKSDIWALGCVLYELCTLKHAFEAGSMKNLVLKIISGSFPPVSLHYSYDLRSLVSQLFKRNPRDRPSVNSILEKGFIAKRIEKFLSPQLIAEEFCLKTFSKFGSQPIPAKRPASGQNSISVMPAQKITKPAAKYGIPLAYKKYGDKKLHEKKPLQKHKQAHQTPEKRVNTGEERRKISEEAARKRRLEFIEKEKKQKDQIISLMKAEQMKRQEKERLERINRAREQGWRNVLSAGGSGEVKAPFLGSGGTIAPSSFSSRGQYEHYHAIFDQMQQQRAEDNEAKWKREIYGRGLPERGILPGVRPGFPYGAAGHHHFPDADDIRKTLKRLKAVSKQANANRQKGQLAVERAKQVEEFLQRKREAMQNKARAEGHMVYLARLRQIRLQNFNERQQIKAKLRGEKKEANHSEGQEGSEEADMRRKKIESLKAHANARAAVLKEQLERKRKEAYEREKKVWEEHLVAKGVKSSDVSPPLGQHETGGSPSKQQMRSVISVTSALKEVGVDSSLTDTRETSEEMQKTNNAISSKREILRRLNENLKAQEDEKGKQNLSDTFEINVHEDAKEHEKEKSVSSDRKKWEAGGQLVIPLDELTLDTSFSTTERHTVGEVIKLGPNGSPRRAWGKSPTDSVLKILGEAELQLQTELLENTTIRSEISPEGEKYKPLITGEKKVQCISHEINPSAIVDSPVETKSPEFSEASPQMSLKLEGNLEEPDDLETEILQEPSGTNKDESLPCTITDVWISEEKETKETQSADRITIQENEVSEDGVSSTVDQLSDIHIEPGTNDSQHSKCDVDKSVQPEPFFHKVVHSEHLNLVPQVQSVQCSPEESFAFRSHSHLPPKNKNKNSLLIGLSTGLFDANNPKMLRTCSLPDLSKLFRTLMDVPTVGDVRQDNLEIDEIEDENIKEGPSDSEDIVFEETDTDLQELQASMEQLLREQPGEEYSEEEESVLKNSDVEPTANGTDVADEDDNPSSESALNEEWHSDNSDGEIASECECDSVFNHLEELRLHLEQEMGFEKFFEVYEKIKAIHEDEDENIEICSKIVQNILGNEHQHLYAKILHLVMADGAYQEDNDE

[3] = biological target: T2, Serine/threonine-protein kinase Nek1 (Homo sapiens); details: at 1 µM
[4] = biological target: T3, Serine/threonine-protein kinase Nek2 (Homo sapiens) (UniProt P51955); details: at 0.1 µM
T3 sequence (whole entry): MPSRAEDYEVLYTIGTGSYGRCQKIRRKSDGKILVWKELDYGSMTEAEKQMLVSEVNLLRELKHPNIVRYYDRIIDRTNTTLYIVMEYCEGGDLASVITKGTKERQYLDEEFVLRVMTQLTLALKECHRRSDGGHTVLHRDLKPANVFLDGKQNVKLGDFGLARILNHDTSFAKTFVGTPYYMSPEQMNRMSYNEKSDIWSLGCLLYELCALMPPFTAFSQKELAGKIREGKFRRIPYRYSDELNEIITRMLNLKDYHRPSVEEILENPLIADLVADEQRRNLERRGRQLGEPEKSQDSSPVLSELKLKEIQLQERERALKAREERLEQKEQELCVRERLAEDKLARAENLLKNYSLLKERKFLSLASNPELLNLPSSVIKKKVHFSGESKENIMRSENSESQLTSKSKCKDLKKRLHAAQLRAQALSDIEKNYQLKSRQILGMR

[5] = biological target: T3, Serine/threonine-protein kinase Nek2 (Homo sapiens); details: at 1 µM
[6] = biological target: Serine/threonine-protein kinase Nek6 (Homo sapiens) (UniProt Q9HC98); details: at 0.1 µM
Chain of Serine/threonine-protein kinase Nek6 (Homo sapiens) (Q9HC98 whole entry): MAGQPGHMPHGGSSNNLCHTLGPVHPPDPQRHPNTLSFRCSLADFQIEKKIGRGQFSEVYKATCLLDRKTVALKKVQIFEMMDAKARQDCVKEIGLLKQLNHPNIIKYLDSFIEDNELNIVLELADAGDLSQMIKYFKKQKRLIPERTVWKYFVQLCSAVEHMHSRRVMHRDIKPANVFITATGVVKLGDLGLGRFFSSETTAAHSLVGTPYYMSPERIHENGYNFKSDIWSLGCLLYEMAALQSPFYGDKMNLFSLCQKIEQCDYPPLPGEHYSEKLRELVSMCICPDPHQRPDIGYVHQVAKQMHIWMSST

[7] = biological target: Serine/threonine-protein kinase Nek6 (Homo sapiens) (UniProt Q9HC98); details: at 1 µM
[8] = biological target: Serine/threonine-protein kinase Nek7 (Homo sapiens) (UniProt Q8TDX7); details: at 0.1 µM
Chain of Serine/threonine-protein kinase Nek7 (Homo sapiens) (Q8TDX7 whole entry, looked up): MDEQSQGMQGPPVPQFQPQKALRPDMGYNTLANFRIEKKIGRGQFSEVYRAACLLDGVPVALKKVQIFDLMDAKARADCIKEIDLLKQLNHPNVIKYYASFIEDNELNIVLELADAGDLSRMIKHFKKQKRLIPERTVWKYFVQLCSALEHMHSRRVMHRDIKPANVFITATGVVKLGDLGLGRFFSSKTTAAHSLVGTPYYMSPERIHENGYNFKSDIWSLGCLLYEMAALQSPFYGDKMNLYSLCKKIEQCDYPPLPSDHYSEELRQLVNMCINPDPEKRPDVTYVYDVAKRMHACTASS

[9] = biological target: Serine/threonine-protein kinase Nek7 (Homo sapiens) (UniProt Q8TDX7); details: at 1 µM
[10] = biological target: T4, Serine/threonine-protein kinase Nek9 (Homo sapiens) (UniProt Q8TD19); details: at 0.1 µM
T4 sequence (whole entry): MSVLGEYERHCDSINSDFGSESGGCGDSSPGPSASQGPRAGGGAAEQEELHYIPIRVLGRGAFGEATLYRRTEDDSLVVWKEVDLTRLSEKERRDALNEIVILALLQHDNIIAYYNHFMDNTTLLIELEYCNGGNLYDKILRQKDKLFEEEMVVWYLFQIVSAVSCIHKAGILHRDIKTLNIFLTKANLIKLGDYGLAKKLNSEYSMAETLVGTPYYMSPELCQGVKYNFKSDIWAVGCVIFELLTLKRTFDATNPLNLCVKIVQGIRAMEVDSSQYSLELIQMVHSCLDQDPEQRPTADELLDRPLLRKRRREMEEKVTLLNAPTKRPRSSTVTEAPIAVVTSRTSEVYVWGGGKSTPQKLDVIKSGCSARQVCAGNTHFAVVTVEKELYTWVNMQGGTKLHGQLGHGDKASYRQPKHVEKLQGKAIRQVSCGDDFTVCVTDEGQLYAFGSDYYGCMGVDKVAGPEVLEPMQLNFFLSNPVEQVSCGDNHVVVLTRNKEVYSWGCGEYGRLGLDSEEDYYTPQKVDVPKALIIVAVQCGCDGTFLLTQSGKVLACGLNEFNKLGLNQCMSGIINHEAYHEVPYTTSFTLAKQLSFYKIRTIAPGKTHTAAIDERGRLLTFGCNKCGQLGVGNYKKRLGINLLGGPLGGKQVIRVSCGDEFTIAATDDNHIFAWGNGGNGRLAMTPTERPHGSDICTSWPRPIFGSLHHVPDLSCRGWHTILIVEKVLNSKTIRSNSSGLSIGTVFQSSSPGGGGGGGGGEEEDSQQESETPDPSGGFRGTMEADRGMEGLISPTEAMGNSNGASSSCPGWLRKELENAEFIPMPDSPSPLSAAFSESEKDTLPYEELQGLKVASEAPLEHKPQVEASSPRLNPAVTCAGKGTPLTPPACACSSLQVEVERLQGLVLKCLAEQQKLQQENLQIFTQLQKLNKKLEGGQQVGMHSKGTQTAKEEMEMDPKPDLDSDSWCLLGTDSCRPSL

[11] = biological target: T4, Serine/threonine-protein kinase Nek9 (Homo sapiens); details: at 1 µM
[12] = biological target: Serine/threonine-protein kinase PLK1 (Homo sapiens) (UniProt P53350); details: at 0.1 µM
Chain of Serine/threonine-protein kinase PLK1 (Homo sapiens) (P53350 whole entry): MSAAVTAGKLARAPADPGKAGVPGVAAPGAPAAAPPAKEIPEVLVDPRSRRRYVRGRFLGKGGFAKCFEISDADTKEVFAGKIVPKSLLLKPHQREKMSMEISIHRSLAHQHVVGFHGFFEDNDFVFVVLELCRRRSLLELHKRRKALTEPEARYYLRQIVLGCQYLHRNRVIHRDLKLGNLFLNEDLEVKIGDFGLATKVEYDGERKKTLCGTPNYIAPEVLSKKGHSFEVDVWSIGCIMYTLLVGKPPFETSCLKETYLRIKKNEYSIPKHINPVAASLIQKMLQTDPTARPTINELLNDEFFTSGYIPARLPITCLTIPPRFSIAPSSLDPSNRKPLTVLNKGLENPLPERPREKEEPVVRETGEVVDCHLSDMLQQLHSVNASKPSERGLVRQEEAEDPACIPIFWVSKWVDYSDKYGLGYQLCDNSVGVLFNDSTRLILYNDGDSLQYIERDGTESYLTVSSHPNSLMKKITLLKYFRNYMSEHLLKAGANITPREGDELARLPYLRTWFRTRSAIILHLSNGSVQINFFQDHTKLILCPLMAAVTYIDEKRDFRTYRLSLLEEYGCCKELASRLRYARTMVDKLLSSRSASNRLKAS

[13] = biological target: Serine/threonine-protein kinase PLK1 (Homo sapiens) (UniProt P53350); details: at 1 µM
[14] = biological target: T5, Dual specificity protein kinase TTK (Homo sapiens) (UniProt P33981); details: at 0.1 µM
T5 sequence (whole entry): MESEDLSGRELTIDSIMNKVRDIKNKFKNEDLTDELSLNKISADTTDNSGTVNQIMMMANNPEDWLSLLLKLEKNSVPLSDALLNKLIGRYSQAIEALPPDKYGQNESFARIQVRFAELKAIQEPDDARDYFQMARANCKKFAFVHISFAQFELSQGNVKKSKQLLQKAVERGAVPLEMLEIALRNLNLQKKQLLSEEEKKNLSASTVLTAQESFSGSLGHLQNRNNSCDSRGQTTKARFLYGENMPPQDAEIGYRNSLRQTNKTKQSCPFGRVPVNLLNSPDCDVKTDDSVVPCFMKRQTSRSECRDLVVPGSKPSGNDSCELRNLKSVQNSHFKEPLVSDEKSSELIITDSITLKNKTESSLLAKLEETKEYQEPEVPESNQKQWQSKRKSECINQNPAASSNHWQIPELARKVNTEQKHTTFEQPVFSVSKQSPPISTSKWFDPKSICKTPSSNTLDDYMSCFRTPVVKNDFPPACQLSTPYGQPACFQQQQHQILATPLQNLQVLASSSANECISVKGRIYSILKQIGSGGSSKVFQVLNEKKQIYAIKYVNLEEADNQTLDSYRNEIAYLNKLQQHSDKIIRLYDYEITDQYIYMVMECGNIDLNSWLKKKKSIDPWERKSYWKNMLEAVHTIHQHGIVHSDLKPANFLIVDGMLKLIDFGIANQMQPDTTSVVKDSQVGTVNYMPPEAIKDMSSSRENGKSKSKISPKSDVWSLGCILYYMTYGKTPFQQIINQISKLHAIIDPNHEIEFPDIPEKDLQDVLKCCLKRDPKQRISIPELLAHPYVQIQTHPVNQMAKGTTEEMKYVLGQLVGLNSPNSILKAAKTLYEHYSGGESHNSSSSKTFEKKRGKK

[15] = tested on: T6, Receptor-type tyrosine-protein kinase FLT3 (Homo sapiens), P36888 [D835Y]; details: at 1 µM
T6 sequence (whole entry): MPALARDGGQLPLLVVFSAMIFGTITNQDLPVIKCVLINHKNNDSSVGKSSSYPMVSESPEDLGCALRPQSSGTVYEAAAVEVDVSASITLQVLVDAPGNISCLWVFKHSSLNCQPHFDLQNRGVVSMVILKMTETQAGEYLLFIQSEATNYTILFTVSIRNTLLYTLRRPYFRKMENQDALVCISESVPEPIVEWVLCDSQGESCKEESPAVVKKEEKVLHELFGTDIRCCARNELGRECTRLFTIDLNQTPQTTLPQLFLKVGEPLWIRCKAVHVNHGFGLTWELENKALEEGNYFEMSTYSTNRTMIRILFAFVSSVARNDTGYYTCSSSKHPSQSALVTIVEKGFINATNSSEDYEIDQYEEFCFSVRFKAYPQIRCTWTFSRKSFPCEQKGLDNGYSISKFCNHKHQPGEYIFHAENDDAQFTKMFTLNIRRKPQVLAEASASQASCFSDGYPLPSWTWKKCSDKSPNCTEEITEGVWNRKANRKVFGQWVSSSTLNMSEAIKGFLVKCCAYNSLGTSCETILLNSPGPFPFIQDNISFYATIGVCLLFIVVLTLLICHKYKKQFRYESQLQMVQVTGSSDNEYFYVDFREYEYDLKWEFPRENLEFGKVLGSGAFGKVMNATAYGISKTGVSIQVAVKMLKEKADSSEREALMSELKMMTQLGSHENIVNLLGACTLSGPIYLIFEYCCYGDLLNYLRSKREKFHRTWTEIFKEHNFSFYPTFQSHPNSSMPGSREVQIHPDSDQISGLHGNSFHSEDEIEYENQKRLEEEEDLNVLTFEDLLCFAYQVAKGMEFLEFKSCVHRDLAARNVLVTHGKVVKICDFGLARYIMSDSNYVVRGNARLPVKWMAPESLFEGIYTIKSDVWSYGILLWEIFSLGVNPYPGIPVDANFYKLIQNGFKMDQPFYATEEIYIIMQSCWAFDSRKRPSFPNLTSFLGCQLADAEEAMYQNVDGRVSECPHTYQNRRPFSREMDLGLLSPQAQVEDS

[16] = biological target: Vascular endothelial growth factor receptor 3 (Homo sapiens) (UniProt P35916); details: at 0.1 µM
Chain of Vascular endothelial growth factor receptor 3 (Homo sapiens) (P35916 whole entry): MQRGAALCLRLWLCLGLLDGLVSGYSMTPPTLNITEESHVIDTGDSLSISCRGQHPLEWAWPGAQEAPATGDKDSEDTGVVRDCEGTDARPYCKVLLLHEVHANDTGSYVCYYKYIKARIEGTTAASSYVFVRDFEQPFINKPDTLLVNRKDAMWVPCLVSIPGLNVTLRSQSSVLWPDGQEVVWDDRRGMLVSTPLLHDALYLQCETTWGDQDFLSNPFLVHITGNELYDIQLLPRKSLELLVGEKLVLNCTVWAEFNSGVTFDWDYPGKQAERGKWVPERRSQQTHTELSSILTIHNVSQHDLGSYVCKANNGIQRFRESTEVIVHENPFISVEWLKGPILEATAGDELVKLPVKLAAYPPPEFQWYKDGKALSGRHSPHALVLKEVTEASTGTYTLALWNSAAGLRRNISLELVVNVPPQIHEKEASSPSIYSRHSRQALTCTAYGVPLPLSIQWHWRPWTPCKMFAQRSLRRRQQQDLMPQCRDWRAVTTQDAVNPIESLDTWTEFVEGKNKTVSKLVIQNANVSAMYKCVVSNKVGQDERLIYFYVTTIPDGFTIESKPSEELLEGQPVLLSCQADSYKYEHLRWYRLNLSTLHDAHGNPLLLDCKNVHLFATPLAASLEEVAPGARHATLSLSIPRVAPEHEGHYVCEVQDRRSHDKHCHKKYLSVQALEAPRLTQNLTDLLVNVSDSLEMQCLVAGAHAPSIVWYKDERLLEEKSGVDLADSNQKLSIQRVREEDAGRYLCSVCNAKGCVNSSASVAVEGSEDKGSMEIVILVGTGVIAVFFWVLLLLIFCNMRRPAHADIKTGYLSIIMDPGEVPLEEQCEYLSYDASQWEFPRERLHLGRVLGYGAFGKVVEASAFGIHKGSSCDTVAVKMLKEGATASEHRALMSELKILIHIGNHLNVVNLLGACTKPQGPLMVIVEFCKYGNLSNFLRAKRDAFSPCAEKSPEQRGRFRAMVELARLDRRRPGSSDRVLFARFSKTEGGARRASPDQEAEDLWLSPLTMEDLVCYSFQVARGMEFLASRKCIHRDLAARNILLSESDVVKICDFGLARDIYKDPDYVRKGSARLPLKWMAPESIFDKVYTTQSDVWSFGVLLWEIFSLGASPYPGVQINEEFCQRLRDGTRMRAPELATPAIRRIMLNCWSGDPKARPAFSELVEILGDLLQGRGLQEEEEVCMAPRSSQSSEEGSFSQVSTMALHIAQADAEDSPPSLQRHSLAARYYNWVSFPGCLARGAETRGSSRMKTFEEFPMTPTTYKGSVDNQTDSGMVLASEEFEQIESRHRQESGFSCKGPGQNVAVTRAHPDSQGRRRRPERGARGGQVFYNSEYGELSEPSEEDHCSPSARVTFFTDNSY

[17] = biological target: Vascular endothelial growth factor receptor 3 (Homo sapiens) (UniProt P35916); details: at 1 µM
[18] = biological target: Macrophage colony-stimulating factor 1 receptor (Homo sapiens) (UniProt P07333); details: at 0.1 µM
Chain of Macrophage colony-stimulating factor 1 receptor (Homo sapiens) (P07333 whole entry): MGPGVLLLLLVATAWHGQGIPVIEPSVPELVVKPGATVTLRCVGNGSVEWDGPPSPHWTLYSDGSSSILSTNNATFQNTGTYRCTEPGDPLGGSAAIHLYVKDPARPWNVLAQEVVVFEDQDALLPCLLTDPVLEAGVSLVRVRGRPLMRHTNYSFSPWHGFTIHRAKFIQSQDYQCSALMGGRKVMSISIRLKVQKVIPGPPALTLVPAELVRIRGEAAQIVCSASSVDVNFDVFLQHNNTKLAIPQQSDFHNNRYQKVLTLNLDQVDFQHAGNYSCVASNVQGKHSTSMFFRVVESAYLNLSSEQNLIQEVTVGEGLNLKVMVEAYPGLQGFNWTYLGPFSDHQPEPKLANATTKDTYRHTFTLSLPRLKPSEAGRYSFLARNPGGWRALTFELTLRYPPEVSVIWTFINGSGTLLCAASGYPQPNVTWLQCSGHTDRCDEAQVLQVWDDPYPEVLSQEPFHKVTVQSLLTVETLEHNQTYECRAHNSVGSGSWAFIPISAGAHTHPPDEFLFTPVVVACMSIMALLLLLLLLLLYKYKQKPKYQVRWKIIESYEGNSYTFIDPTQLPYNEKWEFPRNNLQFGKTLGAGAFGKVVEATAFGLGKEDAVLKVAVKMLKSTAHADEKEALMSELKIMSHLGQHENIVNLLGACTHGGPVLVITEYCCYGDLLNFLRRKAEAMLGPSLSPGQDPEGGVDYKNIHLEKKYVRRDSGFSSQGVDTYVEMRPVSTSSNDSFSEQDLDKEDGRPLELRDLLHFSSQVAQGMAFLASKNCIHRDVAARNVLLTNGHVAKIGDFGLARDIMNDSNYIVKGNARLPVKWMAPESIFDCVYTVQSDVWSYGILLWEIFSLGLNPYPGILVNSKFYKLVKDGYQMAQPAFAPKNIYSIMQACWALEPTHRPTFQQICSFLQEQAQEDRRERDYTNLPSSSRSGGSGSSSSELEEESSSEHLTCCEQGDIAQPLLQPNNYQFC

[19] = biological target: Macrophage colony-stimulating factor 1 receptor (Homo sapiens) (UniProt P07333); details: at 1 µM
[20] = biological target: Tyrosine-protein kinase Fyn (Homo sapiens) (UniProt P06241); details: at 0.1 µM
Chain of Tyrosine-protein kinase Fyn (Homo sapiens) (P06241 2-537 limits assumed): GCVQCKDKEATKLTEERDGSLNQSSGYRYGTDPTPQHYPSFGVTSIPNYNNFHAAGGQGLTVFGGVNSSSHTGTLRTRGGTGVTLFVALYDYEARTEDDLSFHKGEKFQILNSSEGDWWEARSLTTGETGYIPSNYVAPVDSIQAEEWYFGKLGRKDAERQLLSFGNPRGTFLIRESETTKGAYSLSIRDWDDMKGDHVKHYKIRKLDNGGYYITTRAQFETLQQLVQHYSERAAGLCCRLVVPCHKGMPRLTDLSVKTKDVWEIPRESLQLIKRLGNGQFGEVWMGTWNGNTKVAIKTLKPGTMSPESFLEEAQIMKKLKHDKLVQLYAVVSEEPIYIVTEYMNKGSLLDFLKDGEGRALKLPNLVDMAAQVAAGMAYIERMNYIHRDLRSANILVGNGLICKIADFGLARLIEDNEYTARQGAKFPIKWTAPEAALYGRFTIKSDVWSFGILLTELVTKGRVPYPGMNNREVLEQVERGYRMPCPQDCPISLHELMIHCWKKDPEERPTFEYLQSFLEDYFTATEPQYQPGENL

| Structure (SMILES) | inhibition [1] | inhibition [2] | inhibition [3] | inhibition [4] | inhibition [5] | inhibition [6] | inhibition [7] | inhibition [8] | inhibition [9] | inhibition [10] | inhibition [11] | inhibition [12] | inhibition [13] | inhibition [14] | inhibition [15] | inhibition [16] | inhibition [17] | inhibition [18] | inhibition [19] | inhibition [20] |
| --- | --- | --- | --- | --- | --- | --- | --- | --- | --- | --- | --- | --- | --- | --- | --- | --- | --- | --- | --- | --- |
| COc1cc(N2CCN(C(C)C)CC2)ccc1Nc1nc(Nc2ccc(F)cc2C(N)=O)c2cc[nH]c2n1 | 4.36% | 3.16% | 11.2% | 3.34% | 2.89% | 2.32% | 5.57% | 2.07% | 7.1% | 4.13% | 13.5% | 16% | 64.8% | 83% | 40.7% | 3.45% | 2.68% | 11.7% | 48.1% | 2.48% |
| CC(C)COC(=O)c1ccc2c(c1)/C(=C/Nc1ccc(S(N)(=O)=O)cc1)C(=O)N2 | 93.4% | -1.61% | 2.33% | -0.98% | 0.66% | -0.45% | 9.49% | 0.03% | 0.46% | -3.08% | 0.18% | 1.14% | 2.98% | 53.6% | 86.5% | 30.1% | 80.6% | 7.27% | 45.8% | 22.6% |

Source: ChEMBL document CHEMBL1961873, “Compounds: GSK PKIS; Assays: Nanosyn kinase panel” (2012)
